Assay outcomes (PubChem)
tim10-1 inh – tim10-1 yeast growth inhibition; S. cerevisiae tim10-1 ts strain growth, BacTiter-Glo, 24 h; inhibition, % at 20 µM; 330,000 tested, 2.2% active;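 active means inhibition of at least 40%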;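 further: mutant grown at 25 °C; 0% = DMSO wells with yeast and 100% = wells holding no yeast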
NLRP3 yeast inh – inhibitors of NALP3 inflammasome in yeast. Yeast reconstituted NLRP3/ASC/caspase-1, beta-gal luminescence, 24 h. inhibition, % at 10 µM. 330,000 tested, 0.39% active. AID 2825;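 active means inhibition of 50% or more; inactive means inhibition below 50%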;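 further: plate controls were induced DMSO wells for no effect and uninduced yeast grown without galactose for full effect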
tim23-1 inh – inhibits growth of tim23-1 mutant yeast. S. cerevisiae tim23-1 growth, BacTiter-Glo luminescence, 24 h. inhibition, % at 20 µM. AID 463212. 330,000 tested, 1.3% active;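 active means growth inhibition of the mutant yeast at or above 50%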;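 further: temperature-sensitive mutant grown at 25 °C; plate controls were DMSO-treated mutant yeast for no effect and medium wells lacking yeast for full effect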
TIM10 inh – inhibits growth of TIM10 yeast strain; S. cerevisiae TIM10 strain growth, BacTiter-Glo luminescence, 24 h; inhibition, % at 10 µM; 330,000 tested, 1.4% active; AID 463195;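 active means inhibition of 40% or more at the single tested concentration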;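 further: wild-type TIM10 isogenic control strain grown at permissive 25 °C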
PfHsp90 yeast 2 – reduces growth (ATP signal) of yeast expressing P. falciparum Hsp90 | S. cerevisiae expressing PfHsp90, BacTiter-Glo ATP, 48 h; yeast lacking PDR1 and PDR3 efflux regulators | inhibition, % at 9.4 µM | 310,000 tested, 0.32% active | AID 504621;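 active means every replicate shows inhibition above about 80%, whatever the replicate mean, limit read from the data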;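 further: 0% = DMSO neutral controls and 100% = 20 µM radicicol positive controls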
NALP1 inh – inhibitors of NALP1 inflammasome in yeast. S. cerevisiae NALP1/ASC/caspase-1 growth, X-gal OD620, 72 h. inhibition, % at 10 µM. 280,000 tested, 0.61% active. AID 2071; in the data active means inhibition mostly above about 24%, no sharp cut-off; inactive means mostly below about 32%
tim10-1 confirm – tim10-1 yeast growth inhibition, confirmed; shares compounds with tim10-1 inh; 7,400 tested, 56% active; S. cerevisiae tim10-1 ts strain growth, BacTiter-Glo, 24 h; inhibition, % at 20 µM;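 active means inhibition of yeast growth at or above a set limit in either of two repeat tests at 20 µM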;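 further: tim10-1 mutant grown at permissive 25 °C to find synthetic lethal compounds; 0% = DMSO yeast wells and 100% = medium wells without yeast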
tim10 confirm – confirmation of TIM10 yeast growth inhibitors; shares compounds with TIM10 inh; S. cerevisiae tim10 strain growth, BacTiter-Glo luminescence, 24 h; inhibition, % at 10 µM; 4,600 tested, 63% active; AID 463215;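 active means inhibition of yeast growth at or above a set limit in either of two replicates at 10 µM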;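 further: this counterscreen used the strain with wild-type TIM10; 0% = yeast with DMSO and 100% = medium wells lacking yeast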
tim23-1 conf – tim23-1 yeast growth inhibition, confirmed; shares compounds with tim23-1 inh; S. cerevisiae tim23-1 growth, BacTiter-Glo luminescence, 24 h; inhibition, % at 20 µM; 4,400 tested, 83% active;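 active means inhibition above about 39% in either of two replicate wells at 20 µM, limit read from the data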;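 further: temperature-sensitive tim23-1 mutant grown at 25 °C; 0% = DMSO wells with yeast and 100% = medium wells without yeast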
* marks the source's active call; other numbers are inactive results. An excerpt weighted towards active compounds, which were near 4.2% of everything screened.

Results for O=C(O/N=C(\c1ccccc1)c1ccccn1)c1ccc(Cl)c(Cl)c1 ?
tim10-1 inh: 34.4; NLRP3 yeast inh: 2.3; tim23-1 inh: 5.0; TIM10 inh: 13.4; PfHsp90 yeast 2: 10.8; NALP1 inh: 37.0

What do the screens show for `O=C1c2ccccc2[C@@H]2C[C@@H](O)[C@H](Nc3ccccc3-c3ccccc3)CCN12`?
tim10-1 inh: 10.6; tim23-1 inh: 40.3; TIM10 inh: -13.5; PfHsp90 yeast 2: 12.4

Results for Cc1cccc(C2(c3cccc(C)c3)CC2C(=O)Nc2ccc([N+](=O)[O-])cc2O)c1 (stereo not given) ?
tim10-1 inh: 11.2; NLRP3 yeast inh: 16.2; tim23-1 inh: 11.4; TIM10 inh: 14.6; PfHsp90 yeast 2: -2.7; NALP1 inh: 15.9

Results for CCCCN(C(=O)c1ccc(Br)o1)C1CCS(=O)(=O)C1 (stereo not given) ?
tim10-1 inh: -4.6; NLRP3 yeast inh: 19.7; tim23-1 inh: -1.1; TIM10 inh: -3.3

How did O=C(CSc1nnc(NC(=O)C2CC2)s1)Nc1ccc2c(c1)OCCO2 do in these assays?
tim10-1 inh: -0.7; NLRP3 yeast inh: 11.5; tim23-1 inh: 13.5; TIM10 inh: 17.8; NALP1 inh: 3.2

How did C=C(C)C1CC=C(C)/C(=N/NC(=S)Nc2ccccc2)C1 (stereo not given) do in these assays?
tim10-1 inh: 40.8*; NLRP3 yeast inh: 27.8; tim23-1 inh: 26.8; TIM10 inh: 18.5; PfHsp90 yeast 2: -18.9; NALP1 inh: 0.2; tim10-1 confirm: 25.9

What do the screens show for `COc1ccc([C@H]2CC(=O)C=C(c3ccc4[nH]ccc4c3)C2)cc1OC`?
tim10-1 inh: 20.1; NLRP3 yeast inh: 11.9; tim23-1 inh: 34.2; TIM10 inh: 20.1; PfHsp90 yeast 2: 25.6

What do the screens show for `CC1=C(C)/C(=N\OC(=O)/C=C/c2ccccc2)C=CC1=O`?
tim10-1 inh: 27.1; NLRP3 yeast inh: 4.8; tim23-1 inh: 21.0; TIM10 inh: 6.1; PfHsp90 yeast 2: 12.9; NALP1 inh: 11.1

Results for COC(=O)C1=C(C)OC(N)=C(C#N)C1c1cc2cccc(C)c2nc1Cl (stereo not given) ?
tim10-1 inh: 43.7*; NLRP3 yeast inh: 23.2; tim23-1 inh: 63.9*; TIM10 inh: 28.9; NALP1 inh: 15.5; tim10-1 confirm: 29.0; tim23-1 conf: 58.1*

What do the screens show for `CC[C@@H]1CC=C[C@H]2[C@H]1C(=O)N(Cc1ccccc1)[C@H]2c1ccc2ccccc2c1`?
tim10-1 inh: 41.3*; NLRP3 yeast inh: 3.2; tim23-1 inh: 42.9; TIM10 inh: 45.0*; NALP1 inh: 6.0; tim10-1 confirm: 26.4; tim10 confirm: 37.7*

Results for CC(Sc1nc(N)cc(N)n1)C(=O)NCCC1=CCCCC1 (stereo not given) ?
tim10-1 inh: 6.2; NLRP3 yeast inh: 15.4; tim23-1 inh: 10.1; TIM10 inh: -5.2; PfHsp90 yeast 2: 7.9

Results for COc1ccc2c(c1)-c1nc(NC(=O)c3ccco3)sc1CC2 ?
tim10-1 inh: 57.8*; NLRP3 yeast inh: 16.1; tim23-1 inh: 57.4*; TIM10 inh: 25.3; PfHsp90 yeast 2: -8.6; NALP1 inh: 37.6; tim10-1 confirm: 53.1*; tim23-1 conf: 61.2*

Results for CCCCc1ccc(/C=C(\C#N)C(N)=S)s1 ?
tim10-1 inh: 55.6*; NLRP3 yeast inh: 33.8; tim23-1 inh: 70.9*; TIM10 inh: 53.0*; PfHsp90 yeast 2: 31.1; NALP1 inh: -0.5; tim10-1 confirm: 55.3*; tim10 confirm: 60.5*; tim23-1 conf: 57.5*

What do the screens show for `O=C(Nc1ccc(Oc2ccc(Cl)cc2)c(Cl)c1)c1cc(I)cc(I)c1O`?
tim10-1 inh: 54.3*; NLRP3 yeast inh: 16.0; tim23-1 inh: 58.8*; TIM10 inh: 31.0; PfHsp90 yeast 2: -6.2; NALP1 inh: 28.7; tim10-1 confirm: 52.5*; tim23-1 conf: 59.5*

What do the screens show for `O=C(Nc1ncc(Br)s1)C(Cc1ccccc1)n1cccc1` (stereo not given)?
tim10-1 inh: 63.2*; NLRP3 yeast inh: -5.2; tim23-1 inh: 66.7*; TIM10 inh: 57.5*; PfHsp90 yeast 2: 39.5; NALP1 inh: -44.4; tim10-1 confirm: 54.4*; tim10 confirm: 56.7*; tim23-1 conf: 53.8*

What do the screens show for `C/C(=N\Nc1cc(N2CCOCC2)nc(C)n1)c1ccc(F)cc1`?
tim10-1 inh: 17.6; NLRP3 yeast inh: 31.4; tim23-1 inh: 18.7; TIM10 inh: 0.5; PfHsp90 yeast 2: -4.4; NALP1 inh: -3.4

Results for O=C(O/N=C1\C(=O)N(c2ccccc2)c2ccccc21)C1CC1 ?
tim10-1 inh: 46.8*; NLRP3 yeast inh: 0.2; tim23-1 inh: 68.9*; TIM10 inh: 39.6; PfHsp90 yeast 2: -3.9; NALP1 inh: -33.8; tim10-1 confirm: 44.4*; tim23-1 conf: 64.4*

How did O=c1c2ccccc2c(-c2ccc(O)cc2)nn1-c1cccc(C(F)(F)F)c1 do in these assays?
tim10-1 inh: 42.4*; NLRP3 yeast inh: 6.5; tim23-1 inh: 56.9*; TIM10 inh: 53.0*; PfHsp90 yeast 2: 8.3; NALP1 inh: 17.4; tim10-1 confirm: 36.1*; tim10 confirm: -6.4; tim23-1 conf: 55.5*

What do the screens show for `CCN1CCN(c2ccc(S(=O)(=O)N3CCCCC3)cc2NC(=O)COc2ccc(F)cc2Cl)CC1`?
tim10-1 inh: 10.5; NLRP3 yeast inh: 12.2; tim23-1 inh: 10.5; TIM10 inh: 0.4; PfHsp90 yeast 2: 7.4; NALP1 inh: 12.1

Results for O=C(c1ccc(-c2cccc([N+](=O)[O-])c2)o1)N1CCN(c2ccc([N+](=O)[O-])cc2)CC1 ?
tim10-1 inh: 22.0; NLRP3 yeast inh: 20.7; tim23-1 inh: 26.6; TIM10 inh: 4.8; PfHsp90 yeast 2: -6.0

Results for Cc1cccc(NC(=O)c2cccc([N+](=O)[O-])c2O)c1C ?
PfHsp90 yeast 2: 28.0

How did CCCn1c(-c2cccs2)nc2ccccc21 do in these assays?
tim10-1 inh: 41.2*; NLRP3 yeast inh: 13.6; tim23-1 inh: 37.7; TIM10 inh: 14.9; PfHsp90 yeast 2: 2.3; NALP1 inh: 31.6; tim10-1 confirm: 0.3

How did COc1ccc(/C=N/NC(=O)CC(=O)N/N=C/c2ccc(OC)cc2)cc1 do in these assays?
tim10-1 inh: 15.8; NLRP3 yeast inh: 3.3; tim23-1 inh: -2.7; TIM10 inh: 2.3; PfHsp90 yeast 2: 3.2; NALP1 inh: -4.7

What do the screens show for `CCC(CC)c1nnc(NC(=O)C2COc3ccccc3O2)s1` (stereo not given)?
tim10-1 inh: 47.4*; NLRP3 yeast inh: 13.3; tim23-1 inh: 50.3*; TIM10 inh: 37.4; PfHsp90 yeast 2: 29.2; NALP1 inh: -2.4; tim10-1 confirm: 45.5*; tim23-1 conf: 52.5*
